# Measured values: the antibiotic and cytotoxicity screens of Wong et al. (2023)
# Among all 39,000 compounds or so, about 3,300 (8.5%) were called active. The full list was thinned out, with actives kept by preference.
# System: HepG2
# Experiment: cytotoxicity call (relative viability < 0.9)
# Conditions: 10 µM
row,Structure (SMILES),cytotoxicity call
1,Oc1cc(Cl)ccc1Oc1ccc(Cl)cc1Cl [listing 1 of 2 here],inactive
2,CCCC[C@@H](C)[C@@H](OC(=O)C[C@@H](CC(=O)O)C(=O)O)[C@H](C[C@@H](C)C[C@H](O)CCCC[C@@H](O)C[C@H](O)[C@H](C)N)OC(=O)C[C@@H](CC(=O)O)C(=O)O,inactive
3,C[C@@]1(C(=O)O)[C@H]2CC[C@@H](O2)[C@@]1(C)C(=O)O,active
4,CC12C(=O)OC(=O)C1(C)C1CCC2O1 (stereo not given),active
5,CCC1(C2=NCCN2)Cc2ccccc2O1.Cl (stereo not given),inactive
6,O=C1NC(=O)C(C2(O)C(=O)c3ccccc3C2=O)C(=O)N1,inactive
7,O=C(O)C=CC(=O)O.c1ccc2nc(N3CCNCC3)ccc2c1,active
8,CCN1C(=O)/C(=C/c2ccc[nH]2)C(=O)NC1=S,inactive
9,C[C@@H](N)Cc1c[nH]c2ccc(OCc3cccs3)cc12,inactive
10,Cc1cccc(CC2(N)CC2)c1,inactive
11,c1ccc2sc(C3(N4CCCCC4)CCCCC3)cc2c1,inactive
12,Oc1ccc(N2CCNCC2)cc1,inactive
13,CNCC(=O)c1ccc(O)c(O)c1.Cl,inactive
14,CCN1C[C@]2(COC)CC[C@H](O)[C@@]34[C@@H]2[C@@H](OC)[C@@H]([C@@H]13)[C@@]1(OC(C)=O)C[C@H](OC)[C@H]2C[C@H]4[C@@H]1[C@@H]2OC(C)=O,inactive
15,Cc1nnc([C@H]2CCCNC2)o1,inactive
16,O=C1[O][Pt]2([NH][C@@H]3CCCC[C@H]3[NH]2)[O]C1=O,inactive
17,COc1ccc2[nH]cc(CCN)c2c1,inactive
18,COc1cccc(C2(N)CCCC2)c1,inactive
19,Cc1ccc(OC(=O)N(C)C[C@H]2OCc3ccccc3-c3c(n(C)c4ccccc34)C(=O)N([C@H](C)CO)C[C@@H]2C)cc1,active
20,C[C@@H]1C(=O)NC[C@@H]2CN(CC3CC3)C[C@@H]21,inactive
21,C#CC(C)(O)CC (stereo not given),inactive
22,CN(C)C(=O)C(CCN1CCC(O)(c2ccc(Cl)cc2)CC1)(c1ccccc1)c1ccccc1.Cl,active
23,O=C(O)C[C@@H]1CC[C@H]2NC[C@H](O)COC[C@@H]2O1,inactive
24,O=[N+]([O-])c1ccc([As](=O)(O)O)cc1 [listing 1 of 2 here],inactive

row,Structure (SMILES),cytotoxicity call
1,NC(=N[N+](=O)[O-])NCCC[C@H](N)C(=O)O,inactive
2,Cc1ccc(C[C@H]2CCCN2)cc1C,inactive
3,NC(=O)C12CC(CN1)C2,inactive
4,COCCCNC(=O)C1[C@@H]2CC[C@H]1CNC2 (stereo not given in full),inactive
5,CC[C@@H](C)NC=C1C(=O)NC(=O)NC1=O,inactive
6,CN(C)C(=O)[C@H]1CCC2(CCNCC2)CO1,inactive
7,N#C[C@H]1NCc2cnnn2-c2ccccc21,inactive
8,C[C@@H]1CC[C@@]2(OC1)O[C@H]1[C@@H](O)[C@H]3[C@H]4CC[C@H]5C[C@H](O[C@@H]6O[C@H](CO)[C@H](O[C@@H]7O[C@H](CO)[C@@H](O)[C@H](O[C@@H]8OC[C@@H](O)[C@H](O)[C@H]8O)[C@H]7O[C@@H]7O[C@H](CO)[C@H](O)[C@H](O[C@@H]8O[C@H](CO)[C@@H](O)[C@H](O)[C@H]8O)[C@H]7O)[C@H](O)[C@H]6O)[C@H](O)C[C@]5(C)[C@@H]4CC[C@]3(C)[C@H]1[C@@H]2C,inactive
9,CN(CC[C@H](N)CC(=O)N[C@H]1C=C[C@@H](n2ccc(N)nc2=O)O[C@@H]1C(=O)O)C(=N)N,inactive
10,CCOC(=O)c1c(CN2CCN(Cc3ccccc3)CC2)n(Cc2ccccc2)c2cc(Br)c(O)cc12,inactive
11,c1ccc2sc(C3(N4CCCC4)CCCCC3)cc2c1,inactive
12,NCCc1cccs1,inactive
13,C1CCNCC1,inactive
14,Cn1ncnc2c(=O)n(C)c(=O)nc1-2,active
15,N#Cc1nn(-c2c(Cl)cc(C(F)(F)F)cc2Cl)c(N)c1S(=O)C(F)(F)F (stereo not given),active
16,CCCCC(=O)N1C[C@@H]2CCNC[C@@H]21,inactive
17,O=C1CNC[C@@H]2c3cccc(F)c3CCN12,inactive
18,Cc1ccc(C=C2C(=O)NC(=O)NC2=O)cc1,inactive
19,O=[N+]([O-])c1ccc([As](=O)(O)O)cc1 [listing 2 of 2 here],active
20,NCCc1nc2ccccc2[nH]1,inactive
21,Cc1ccc(OC(=O)N(C)C[C@@H]2OCc3ccccc3-c3c(n(C)c4ccccc34)C(=O)N([C@H](C)CO)C[C@@H]2C)cc1,inactive
22,Oc1cc(Cl)ccc1Oc1ccc(Cl)cc1Cl [listing 2 of 2 here],active
23,C[C@@H]1CN([C@@H](C)CO)C(=O)CCCn2cc(nn2)CO[C@H]1CN(C)C(=O)Oc1cccc2ccccc12,inactive
24,CN1C(=O)N(C)C2C1N(C)C(=O)N2C (stereo not given),inactive

row,Structure (SMILES),cytotoxicity call
1,COc1ccc(Cc2nccc3cc(OC)c(OC)cc23)cc1OC.Cl,active
2,CC(=O)OC1CC2C(C)(C)C(=O)C=CC2(C)C2CCC3(C)C(=CC(=O)OC3c3ccoc3)C12C (stereo not given),active
3,CC(CCc1ccccc1)NC(C)C(O)c1ccc(O)cc1.Cl (stereo not given),inactive
4,CN[C@@H]1[C@@H](O)[C@@H](O[C@@H]2[C@H](O)[C@@H](O[C@H]3O[C@H]([C@@H](C)O)[C@@H](O)[C@H](O)[C@H]3N)[C@H](N)C[C@@H]2N)OC[C@]1(C)O,inactive
5,[N-]=[N+]=Nc1ccc2[nH]ccc2c1,inactive
6,[N-]=[N+]=NCc1ccccc1C[C@]1(C(=O)NCCN2CCOCC2)N=C(c2ccc(OCCCO)cc2)O[C@H]1c1ccccc1N=[N+]=[N-],active
7,Cc1ccc2cc3c(ccc4ccccc43)c3c2c1CC3,active
8,Cc1nc[nH]c1CCN,inactive
9,C/C=C(/C)C(=O)O[C@H]1CC[C@@]2(C)[C@@H]3CC[C@H]4[C@]5(O)C[C@H](O)[C@@]6(O)[C@@H](CN7C[C@@H](C)CC[C@H]7[C@@]6(C)O)[C@]5(O)C[C@@]42O[C@@]13O,inactive
10,O=C1NCc2cnnn2-c2ccccc21,inactive
11,C[C@@H]1CN([C@@H](C)CO)C(=O)CCCn2cc(nn2)CO[C@H]1CN(C)C(=O)Oc1ccc2ccccc2c1,inactive
12,O=S(=O)(N[C@H]1CCO[C@]2(CCNC2)C1)C1CC1,inactive
13,C[C@H](CO)N1C[C@H](C)[C@H](CN(C)C(=O)Oc2ccc3ccccc3c2)OCc2cnnn2CCCC1=O,inactive
14,CN[C@@H]1[C@@H]2[C@H]3CCN2C[C@H]1O3,inactive
15,CN1CCc2cc3c(cc2C1C1OC(=O)c2c1ccc1c2OCO1)OCO3 (stereo not given),inactive
16,O=S1(=O)COC2(CNC2)CN1,inactive
17,CCC(C(N)=O)N1CCCC1=O (stereo not given),inactive
18,Cc1ccnc(N2CCNCC2)c1,inactive
19,C[C@H]1CN([C@@H](C)CO)C(=O)CCCn2nncc2CO[C@H]1CN(C)C(=O)Oc1ccc2ccccc2c1,inactive
20,O=C(O)Cc1cnc[nH]1,inactive
21,COC(=O)C[C@](O)(CCC(C)(C)O)C(=O)O[C@@H]1C(OC)=C[C@]23CCCN2CCc2cc4c(cc2[C@H]13)OCO4,active
22,COc1ccc2c(c1OC)C(=O)OC2C1c2cc3c(cc2CCN1C)OCO3 (stereo not given),inactive
